# Source: PubChem BioAssay
# Sampled rows, rich in hits. Any-hit rate of the full collection: about 32%.
# CYP2C19 act: human CYP2C19 activators, primary screen, biochemical, luminescence; activation factor at 5 µM; recombinant CYP2C19, luciferin-H EGE luminescence; hits give high values; 0 = fully inhibited enzyme, 1 = untreated enzyme; Cytochrome P450 2C19 (Homo sapiens), P33261; 96,000 tested, under 10 active;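 active = activation factor of at least 2 at 5 µM in the primary screen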
# Target sequence (P33261 whole entry, looked up): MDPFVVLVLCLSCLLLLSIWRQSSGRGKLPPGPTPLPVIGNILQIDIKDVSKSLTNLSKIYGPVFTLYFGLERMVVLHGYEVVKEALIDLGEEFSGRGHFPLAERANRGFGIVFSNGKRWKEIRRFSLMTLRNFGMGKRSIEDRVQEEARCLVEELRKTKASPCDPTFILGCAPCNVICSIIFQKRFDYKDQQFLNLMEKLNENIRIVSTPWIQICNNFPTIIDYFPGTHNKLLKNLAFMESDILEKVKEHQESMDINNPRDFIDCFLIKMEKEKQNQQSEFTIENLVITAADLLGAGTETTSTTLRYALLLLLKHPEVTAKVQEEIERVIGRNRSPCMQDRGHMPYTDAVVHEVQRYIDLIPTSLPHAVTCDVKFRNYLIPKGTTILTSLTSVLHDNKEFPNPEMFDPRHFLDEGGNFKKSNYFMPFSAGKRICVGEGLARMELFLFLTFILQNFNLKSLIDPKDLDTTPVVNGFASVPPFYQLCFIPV
# CYP2C9 inh: blockers of cytochrome P450 2C9 activity – biochemical, luminescence, ADME assay, primary screen | P11712 | CYP2C9 Supersomes, luciferin-H conversion | inhibition, % at 5 µM | actives 20% (n = 96,000);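 active = blocking of liver enzyme CYP2C9 beyond about 50% at 5 µM, limit read from the data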
# CYP2C9 act: human CYP2C9 activators, primary screen, biochemical, luminescence; AID 1024, 2008; activation factor at 5 µM; recombinant CYP2C9, luciferin-H conversion; hits give high values; factor 1 = untreated enzyme, 0 = blocked; actives 1.4% (n = 96,000);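 active = activation factor of 2 or more for CYP2C9 at a 5 µM dose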
# CYP2C19 inhib: blockers of cytochrome P450 2C19 activity – biochemical, luminescence, ADME assay, primary screen; AID 778, 2007; inhibition, % at 5 µM; CYP2C19 Supersomes, luciferin-H EGE luminescence, 30 min; P33261; actives 21% (n = 96,000);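 active = CYP2C19 inhibition above a set limit at 5 µM in the primary screen, cut at about 50% in these data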
# PostGolgi yeast: phenotypic screen on post-Golgi transport, primary screen; post-Golgi transport phenotypic cell assay; actives 0.9% (n = 98,000); inhibition, % at 10 µM;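 also: yeast cells grown in 1536-well plates; yeast grown about 18 h at 30C before absorbance read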
# PostGolgi ctrl: growth inhibition of yeast control strain, primary screen, counter-screen for post-Golgi transport modulator project. AID 738, 2007. efflux-deficient yeast background strain, growth absorbance A615, 16 h. inhibition, % at 10 µM. actives 5% (n = 98,000)
# A number is an active result; i = inactive; nt = no result shown. Rule as the data show it, unless noted: active = inhibition above about 30%; inactive = the rest.
SMILES,CYP2C19 act,CYP2C9 inh,CYP2C9 act,CYP2C19 inhib,PostGolgi yeast,PostGolgi ctrl
N#Cc1nc(COc2ccccc2Cl)oc1NCc1ccc(F)cc1,i,i,i,i,i,i
CCCCNCc1cc(Br)c(OCc2cccs2)c(OC)c1,i,i,i,65,i,i
C=CCc1cccc(CNc2nc3ccccc3n2CC)c1O,i,i,2.1,i,i,i
Cc1ccc2cc3cc(C(=O)N4CCN(C(=O)c5ccco5)CC4)sc3nc2c1,i,i,i,63.6,i,i
CC(C)CSc1nc(N2CCOCC2)c2c(c1C#N)CC(C)(C)SC2,i,87.2,i,i,i,i
Cc1ccc(C)c(S(=O)(=O)Nc2ccc3scnc3c2)c1,i,66.2,i,100.0,i,49.5
COc1ccc(/C=N/NC(=O)c2nonc2C)cc1,i,i,i,80,i,i
O=C(O)COc1ccc(-c2nnn(CC(=O)O)n2)cc1,i,i,i,i,i,i
O=C1NC2=C(C(=O)CCC2)C(c2ccc3ncccc3c2)N1 (centres undefined),i,i,i,i,i,i
Cc1ccc(C(=O)C2CCN(CC(=O)Nc3nc(C)cs3)CC2)cc1,i,90,i,i,i,i
CCC(=O)N1CCCc2cc(S(=O)(=O)N3CCN(c4ccccn4)CC3)ccc21,i,80,i,50,i,i
Cc1cc(NC(=O)COC(=O)COc2ccc(C(=O)c3ccccc3)cc2)no1,i,i,i,i,i,i
O=C(O)C1CCC(N2C(=O)C3CCCCC3C2=O)CC1 (centres undefined),i,i,i,i,i,i
Cc1noc(C)c1COC(=O)CCOc1ccccc1,i,i,i,i,i,i
O=C(CSc1ncnc2c1cnn2-c1ccccc1Cl)N1CCN(C(=O)c2ccco2)CC1,i,i,i,i,i,i
Cc1ccc(C2C(=O)N(C3CCCC3)CC(=O)N2CC2COc3ccccc3O2)cc1 (centres undefined),i,i,i,i,i,i
CCc1ccc(S(=O)(=O)NCc2csc(-c3ccccc3)n2)s1,i,76,i,i,i,36
OC1(c2cccc(C(F)(F)F)c2)CCN(c2ncnc3c2[nH]c2ccc(F)cc23)CC1,i,85.2,i,71.0,i,32.8
Cc1ccc(S(=O)(=O)N/N=C\c2cc([N+](=O)[O-])ccc2Cl)cc1,i,i,i,62,i,i
Cc1cnc(C(=O)OCC(=O)Nc2cccc(Cl)c2)cn1,i,i,i,i,i,i
O=C1CCC([N+](=O)[O-])C(c2ccccc2Cl)N1 (centres undefined),i,i,i,i,i,i
COc1ccc(-c2nnc(Sc3nc4ccccc4o3)c3ccccc23)cc1,nt,nt,nt,nt,i,46
Cc1ccccc1NC(=S)N(C)Cc1cccs1,i,i,i,75,i,i
O=C(NCCN1C(=O)C2C3C=CC(C3)C2C1=O)Nc1ccccc1 (centres undefined),i,i,i,69.6,i,i
O=C(Nc1ccc(NC(=O)c2sc3ccccc3c2Cl)cc1Cl)c1ccco1,i,i,i,i,i,i
SMILES,CYP2C19 act,CYP2C9 inh,CYP2C9 act,CYP2C19 inhib,PostGolgi yeast,PostGolgi ctrl
COC(=O)c1cnn(-c2ccc(C)c(C)c2)c1-n1cccc1,nt,nt,nt,nt,i,i
Cc1nn(-c2ccccc2)c(Cl)c1C(=O)NCC(C)C,i,63,i,69,i,i
CC1CCCCN1Cc1cnc(Cl)s1 (centres undefined),i,i,i,i,i,i
Cc1ccc(-n2nnc3c(=O)n(CC(=O)NCc4ccco4)cnc32)cc1,i,i,2.1,i,i,i
O=C(Nc1ccsc1C(=O)N1CCCCCC1)c1ccccc1,i,i,i,i,i,i
CCC(C)c1ccc(-c2cc(C(=O)OCC(=O)Nc3cc(C)on3)c3ccccc3n2)cc1 (centres undefined),i,i,i,50.6,i,i
O=[N+]([O-])c1ccccc1-c1ccc(/C=N/n2cnnc2)o1,i,i,i,i,i,i
Cc1ccc(CNc2nc(C)nc3sc4c(c23)CCC4)cc1,i,i,i,i,i,i
CC(C)(C)N=C1NC(=NC(C)(C)C)c2ccccc21,i,i,i,i,i,i
CCn1nc([N+](=O)[O-])c(C(C#N)c2nc3cc(C(F)(F)F)ccc3s2)c(Cl)c1=O (centres undefined),i,i,i,i,i,35.5
CCc1cc2c(=O)c(-c3nc4ccccc4n3C)c(C)oc2c(CN(CC)CC)c1O,i,i,i,i,i,35
c1cc(C2OCCN2CC2COC3(CCCC3)O2)ccn1 (centres undefined),i,i,i,i,i,i
CCC(C)C(NC(=O)c1ccccc1NC(=O)c1ccc(OC)cc1)C(=O)NCc1ccco1 (centres undefined),i,89,i,76,i,i
O=c1cc(CSc2nnc(COc3ccccc3Cl)o2)nc2sccn12,i,53,i,88,i,i
CCOC(=O)c1cc(NC(=O)C2CCCO2)cc(C(=O)OCC)c1 (centres undefined),i,i,i,i,i,i
O=C(O)c1ccc(CNCc2ccc(Cl)cc2Cl)cc1,i,i,i,i,i,i
C/C(=N/Oc1nc(C)cc(C)n1)c1ccc(Br)cc1,i,i,i,53,i,i
CC(C)(C)n1cnc2cc(NS(=O)(=O)c3ccccc3)ccc21,i,i,i,79,i,i
COc1cc(S(=O)(=O)N2CCCCCC2)c(OC)cc1Br,i,75,i,96,i,i
Cc1ccc(N(CC(=O)Nc2ccccc2C(=O)NCc2ccco2)S(=O)(=O)c2ccccc2)cc1C,i,98,i,92,i,i
Cc1cc(C)nc(SCCn2c(N(C)Cc3ccccc3)nc3c2c(=O)n(C)c(=O)n3C)n1,i,i,i,i,i,33.7
O=C(N1CCOCC1)N(Cc1cccs1)C1CCCC1,i,i,i,i,i,i
COc1ccc(C(=O)NCCSCc2ccccc2C)cc1,i,52.3,i,55.3,i,i
COc1ccc2c(-c3ccccc3)cc(=O)[nH]c2c1,i,i,i,i,i,i
CCOc1nc(N=C(N)N)nc2c(C)cccc12,i,i,i,i,i,i
Cc1cc(=O)oc(C)c1C(=O)NCCCN1CCN(c2ccccc2F)CC1,i,64,i,i,i,i
COc1ccccc1C(=O)Nc1ccc(S(=O)(=O)N2CCc3ccccc32)cc1,i,89,i,73,i,34
CCOCCCNc1nc2c(c(=O)n(C)c(=O)n2C)n1CCCc1ccccc1,i,82,i,68,i,33
O=C(COC(=O)c1ccco1)NCc1cccs1,i,i,i,i,i,i
